This passage reports outcome and AC50 results from PubChem BioAssay (EPA / NIEHS).

Holding throughout (details): mRNA level, 48 h; actives raise or lower the signal
Read-out in experiment [1]: ATP-citrate lyase (ACLY), ACLY (gene 47)
The experiment in a line: LTEA_HepaRG_ACLY: Life Technologies and Expression Analysis (LTEA) Assay for ATP-citrate lyase (ACLY) using HepaRG (AID 2283466). In a few lines: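 Differentiated human HepaRG cells in serum-free induction medium exposed 48 h, in duplicate, to eight half-log concentrations from 100 uM top in 0.5% DMSO; ACLY mRNA measured by qRT-PCR, normalized to ACTB, GAPDH, POLR2A, fitted bidirectionally versus DMSO.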

Read-out in experiment [2]: Peroxisomal acyl-coenzyme A oxidase 1 (ACOX1) gene, ACOX1 (gene 51)
The experiment in a line: LTEA_HepaRG_ACOX1: Life Technologies and Expression Analysis (LTEA) Assay for Peroxisomal acyl-coenzyme A oxidase 1 (ACOX1) gene using HepaRG (AID 2283467). The essentials:
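Differentiated human HepaRG cells were exposed in duplicate for 48 h in serum-free induction medium to eight half-log concentrations up to 100 uM in 0.5% DMSO. ACOX1 mRNA was then quantified by TaqMan qRT-PCR, normalized to ACTB, GAPDH and POLR2A.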

Read-out in experiment [3]: Alkaline Phosphatase, Placental (ALPP) gene, ALPP (gene 250)
The experiment in a line: LTEA_HepaRG_ALPP: Life Technologies and Expression Analysis (LTEA) Assay for Alkaline Phosphatase, Placental (ALPP) gene using HepaRG (AID 2283468). In a few lines:
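Expression of ALPP was quantified by qRT-PCR against three housekeeping genes in human HepaRG cultures treated for 48 h with an eight-point concentration series up to 100 uM. Activity in either direction was fitted relative to 0.5% DMSO.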

Read-out in experiment [4]: Bcl-2 (BAD) gene, BAD (gene 572)
In words: LTEA_HepaRG_BAD: Life Technologies and Expression Analysis (LTEA) Assay for Bcl-2 (BAD) gene using HepaRG (AID 2283469). In a few lines:
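Differentiated human HepaRG cells in serum-free induction medium were exposed in duplicate for 48 h to eight concentrations (top 100 uM, half-log steps, 0.5% DMSO). BAD mRNA was quantified by qRT-PCR normalised to ACTB, GAPDH and POLR2A, with bidirectional fitting versus DMSO.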

Read-out in experiment [5]: Bcl-2 (BAX) gene, BAX (gene 581)
In words: LTEA_HepaRG_BAX: Life Technologies and Expression Analysis (LTEA) Assay for Bcl-2 (BAX) gene using HepaRG (AID 2283470). In a few lines: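 HepaRG (human liver), 48 h exposure, duplicate wells. 8-pt curve, half-log from 100 uM, 0.5% DMSO. BAX transcript by TaqMan qRT-PCR; ACTB/GAPDH/POLR2A normalization; gain or loss vs DMSO baseline.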

Read-out in experiment [6]: adenosine kinase (ADK) gene, ADK (gene 132)
The experiment in a line: LTEA_HepaRG_ADK: Life Technologies and Expression Analysis (LTEA) Assay for adenosine kinase (ADK) gene using HepaRG (AID 2283471). The essentials: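 Differentiated HepaRG cells dosed 48 h in serum-free induction medium, 0.5% DMSO vehicle, eight half-log concentrations from 100 uM, in duplicate. ADK mRNA by TaqMan qRT-PCR normalised to ACTB, GAPDH, POLR2A; bidirectional fit versus DMSO.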

Read-out in experiment [7]: Alpha-fetoprotein (AFP) gene, AFP (gene 174)
The experiment in a line: LTEA_HepaRG_AFP: Life Technologies and Expression Analysis (LTEA) Assay for Alpha-fetoprotein (AFP) gene using HepaRG (AID 2283472). The essentials: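 HepaRG, single lot; 48 h post-plating -> serum-free induction medium; cpd 8-pt, 100 uM top, half-log, 0.5% DMSO, duplicate, 48 h. RNA -> qRT-PCR AFP, norm ACTB/GAPDH/POLR2A. Bidirectional fit vs DMSO.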

Read-out in the next experiment: BCL2L11 (gene 10018)
In words: LTEA_HepaRG_BCL2L11: Life Technologies and Expression Analysis (LTEA) Assay for Bcl-2 (BCL2L11) gene using HepaRG (AID 2283473). The essentials: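 Cells were plated, cultured 48 h, switched to serum-free induction medium, then dosed in duplicate for 48 h at eight half-log concentrations up to 100 uM. Lysates underwent RNA isolation and TaqMan qRT-PCR; gain or loss versus DMSO was fitted.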

Read-out in experiment [8]: Apolipoprotein A-V (APOA5) gene, APOA5 (gene 116519)
The experiment in a line: LTEA_HepaRG_APOA5: Life Technologies and Expression Analysis (LTEA) Assay for Apolipoprotein A-V (APOA5) gene using HepaRG (AID 2283474). The essentials: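 Human liver HepaRG cells are treated 48 h with test chemicals (100 uM top, half-log dilutions, 0.5% DMSO). APOA5 mRNA induction or loss is measured by qRT-PCR relative to vehicle.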

Read-out in experiment [9]: Apoptosis regulator Bcl-2 (Homo sapiens) (UniProt P10415)
The experiment in a line: LTEA_HepaRG_BCL2: Life Technologies and Expression Analysis (LTEA) Assay for Bcl-2 gene using HepaRG (AID 2283475). In a few lines:
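HepaRG, plated 48 h then switched to serum-free induction medium; dosed 48 h, 8 conc. (max 100 uM, half-log steps), duplicate, 0.5% DMSO. Lysis in RLT, RNA isolated, TaqMan qRT-PCR for BCL2; ACTB/GAPDH/POLR2A normalisation; bidirectional fit vs DMSO.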

Read-out in experiment [10]: Bcl-2 (BID) gene, BID (gene 637)
The experiment in a line: LTEA_HepaRG_BID: Life Technologies and Expression Analysis (LTEA) Assay for Bcl-2 (BID) gene using HepaRG (AID 2283476). The essentials: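 Transcript levels of BID, measured by qRT-PCR and normalized to three housekeeping genes, were fitted bidirectionally against DMSO controls. Cells were HepaRG, dosed 48 h at up to 100 uM.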

Read-out in another experiment: Caspase-3 (Homo sapiens) (UniProt P42574)
The experiment in a line: LTEA_HepaRG_CASP3: Life Technologies and Expression Analysis (LTEA) Assay for cysteine-aspartic acid protease (CASP3) using HepaRG (AID 2283477). In a few lines:
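In HepaRG liver cells dosed for 48 h at up to 100 uM (eight-point, duplicate), CASP3 expression changes are scored by qRT-PCR. Activity is fitted in both directions with 0.5% DMSO as baseline.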

Read-out in experiment [11]: Cytochrome P450 (CYP24A1), CYP24A1 (gene 1591)
The experiment in a line: LTEA_HepaRG_CYP24A1: Life Technologies and Expression Analysis (LTEA) Assay for Cytochrome P450 (CYP24A1) using HepaRG (AID 2283478). In a few lines: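 Human liver HepaRG cultures receive each chemical for 48 h across an eight-point half-log series topping at 100 uM in 0.5% DMSO. Induction or suppression of CYP24A1 mRNA is scored relative to vehicle after housekeeping-gene normalization.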

Read-out in experiment [12]: Cytochrome P450 (CYP1A2), CYP1A2 (gene 1544)
The experiment in a line: LTEA_HepaRG_CYP1A2: Life Technologies and Expression Analysis (LTEA) Assay for Cytochrome P450 (CYP1A2) using HepaRG (AID 2283479). In a few lines:
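Assesses CYP1A2 mRNA in human HepaRG liver cells after 48 h chemical exposure at up to 100 uM. Values come from qRT-PCR with bidirectional curve fitting relative to DMSO.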

Read-out in experiment [13]: cysteine-aspartic acid protease (CASP8), CASP8 (gene 841)
In words: LTEA_HepaRG_CASP8: Life Technologies and Expression Analysis (LTEA) Assay for cysteine-aspartic acid protease (CASP8) using HepaRG (AID 2283480). The essentials: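 Differentiated human HepaRG cells, plated 48 h then switched to serum-free induction medium, were exposed in duplicate for 48 h to 8 half-log concentrations up to 100 uM in 0.5% DMSO. CASP8 mRNA was quantified by qRT-PCR, normalized to ACTB/GAPDH/POLR2A.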

Read-out in experiment [14]: Cytochrome P450 (CYP2B6), CYP2B6 (gene 1555)
The experiment in a line: LTEA_HepaRG_CYP2B6: Life Technologies and Expression Analysis (LTEA) Assay for Cytochrome P450 (CYP2B6) using HepaRG (AID 2283481). In a few lines:
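Using 48 h treatment of HepaRG cells in serum-free induction medium, concentrations spanned half-log steps from 100 uM in 0.5% DMSO vehicle. CYP2B6 mRNA induction or loss is scored by qRT-PCR against DMSO.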

Read-out in experiment [15]: Cytochrome P450 2C19 (Homo sapiens) (UniProt P33261)
The experiment in a line: LTEA_HepaRG_CYP2C19: Life Technologies and Expression Analysis (LTEA) Assay for CYP2C19 using HepaRG (AID 2283482). In a few lines: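 Human HepaRG liver cells received test chemicals for 48 h (highest 100 uM, half-log dilutions in 0.5% DMSO). CYP2C19 mRNA induction or loss is read by multiplexed qRT-PCR and fitted in both directions versus vehicle.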

Read-out in the next experiment: CYP2C8 (gene 1558)
The experiment in a line: LTEA_HepaRG_CYP2C8: Life Technologies and Expression Analysis (LTEA) Assay for CYP2C8 using HepaRG (AID 2283483). In a few lines: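 Differentiated human HepaRG cells were exposed for 48 h in serum-free induction medium to eight half-log concentrations up to 100 uM in 0.5% DMSO, in duplicate. CYP2C8 mRNA was measured by TaqMan qRT-PCR, normalized to ACTB, GAPDH and POLR2A, and fitted bidirectionally against DMSO.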

Read-out in a further experiment: CYP2E1 (gene 1571)
The experiment in a line: LTEA_HepaRG_CYP2E1: Life Technologies and Expression Analysis (LTEA) Assay for CYP2E1 using HepaRG (AID 2283485). The essentials: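 Human liver line HepaRG, plated 48 h, then serum-free induction medium + chemical x 48 h; 8-pt CRC from 100 uM, half-log, 0.5% DMSO, n=2. Readout: CYP2E1 mRNA qRT-PCR vs ACTB/GAPDH/POLR2A; bidirectional fit vs DMSO.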

Read-out in another experiment: CYP2C9 (gene 1559)
In words: LTEA_HepaRG_CYP2C9: Life Technologies and Expression Analysis (LTEA) Assay for CYP2C9 using HepaRG (AID 2283484). The essentials: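 Differentiated human HepaRG cells were exposed 48 h in serum-free induction medium to eight half-log concentrations up to 100 uM in 0.5% DMSO. CYP2C9 mRNA was measured by qRT-PCR, normalized to ACTB, GAPDH and POLR2A, and fitted bidirectionally against DMSO.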

The source made the active and inactive calls. How the source made its calls: active means hit-call score of the fitted dose curve at least 0.9, where 1 is the maximum; inactive means score below 0.9.

Sequence of Caspase-3 (Homo sapiens) (P42574 whole entry, looked up): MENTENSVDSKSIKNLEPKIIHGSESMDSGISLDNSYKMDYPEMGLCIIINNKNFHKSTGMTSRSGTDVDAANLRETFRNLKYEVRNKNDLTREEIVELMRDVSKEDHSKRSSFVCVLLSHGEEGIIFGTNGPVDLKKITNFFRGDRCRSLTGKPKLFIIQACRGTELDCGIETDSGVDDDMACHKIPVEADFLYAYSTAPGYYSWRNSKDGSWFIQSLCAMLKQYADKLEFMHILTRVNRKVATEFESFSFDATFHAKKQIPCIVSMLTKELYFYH
Sequence of Cytochrome P450 2C19 (Homo sapiens) (P33261 whole entry, looked up): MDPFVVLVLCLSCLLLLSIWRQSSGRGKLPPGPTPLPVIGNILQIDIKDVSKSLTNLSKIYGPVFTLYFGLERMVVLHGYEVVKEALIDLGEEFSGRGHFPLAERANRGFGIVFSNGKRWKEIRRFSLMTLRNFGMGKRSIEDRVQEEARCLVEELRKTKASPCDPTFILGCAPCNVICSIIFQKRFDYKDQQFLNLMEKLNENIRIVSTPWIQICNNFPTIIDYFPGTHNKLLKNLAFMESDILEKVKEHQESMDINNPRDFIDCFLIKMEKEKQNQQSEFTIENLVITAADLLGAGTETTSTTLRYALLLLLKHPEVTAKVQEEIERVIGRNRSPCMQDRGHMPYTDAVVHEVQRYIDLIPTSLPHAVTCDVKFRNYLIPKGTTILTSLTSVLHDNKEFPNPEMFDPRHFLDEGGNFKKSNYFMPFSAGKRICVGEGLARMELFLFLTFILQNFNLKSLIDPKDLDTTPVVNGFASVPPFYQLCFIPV
Sequence of Apoptosis regulator Bcl-2 (Homo sapiens) (P10415 whole entry, looked up): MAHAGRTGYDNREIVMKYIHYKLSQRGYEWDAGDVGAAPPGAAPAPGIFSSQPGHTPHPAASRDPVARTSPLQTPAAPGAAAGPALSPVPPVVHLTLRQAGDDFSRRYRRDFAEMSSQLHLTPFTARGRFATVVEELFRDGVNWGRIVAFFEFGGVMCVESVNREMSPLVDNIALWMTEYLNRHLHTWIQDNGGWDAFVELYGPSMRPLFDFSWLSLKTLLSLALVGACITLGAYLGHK

Take `Cc1cccc(C)c1N`: the compound was classed as inactive in experiment [1], in experiment [2], in experiment [3], in experiment [4], in experiment [5] and in experiment [6]. The compound was classed as inactive (in experiment [7]; in the experiment with BCL2L11 (gene 10018); in experiment [8]; in experiment [9]; in experiment [10]; with Caspase-3 (Homo sapiens)). The call (in [11]; in [12]; in experiment [13]; in [15]; with CYP2C8 (gene 1558); with CYP2E1 (gene 1571)) was inactive. Further, the AC50 – broadly, the midpoint of the concentration-response curve, whichever way the signal moves – in experiment [14] is 19.3 µM (active).
In the case of `CN(C)c1nc(=O)n(C2CCCCC2)c(=O)n1C`, the call in [1], in experiment [2], in experiment [4], in [5], in [6] and in experiment [7] was inactive. In addition, the compound was called inactive (with BCL2L11 (gene 10018); in experiment [8]; in experiment [9]; in experiment [10]; in the experiment with Caspase-3 (Homo sapiens); in [11]). For the same compound, the result (in [12]; in [13]; in [15]; with CYP2C8 (gene 1558); in the experiment with CYP2E1 (gene 1571)) was inactive. The concentration at half-maximal activity (AC50) in [3] was 12.5 µM (active); in [14] it was 33.6 µM (active).
Take `Cc1ccccc1O`: the compound was classed as inactive in experiment [1], in experiment [2], in experiment [3], in experiment [4], in experiment [5] and in [6]. Besides, the outcome (in experiment [7]; with BCL2L11 (gene 10018); in experiment [8]; in [9]; in [10]; in the experiment with Caspase-3 (Homo sapiens)) was inactive. Besides, the outcome (in experiment [11]; in experiment [12]; in experiment [13]; in experiment [15]; in the experiment with CYP2C8 (gene 1558); with CYP2C9 (gene 1559)) was inactive. For the same compound, the compound was called inactive with CYP2E1 (gene 1571). In addition, the AC50 in [14] was 24.4 µM (active).
